The values below come from ChEMBL document CHEMBL1961873, “Compounds: GSK PKIS; Assays: Nanosyn kinase panel” (2012).

Experiment [1] concerns the target Serine/threonine-protein kinase pim-2 (Homo sapiens) (UniProt Q9P1W9). To be noted: at 1 µM.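 Note: each value is a mean of the inhibition measurements against the kinase.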
Experiment [2] concerns the target Serine/threonine-protein kinase pim-3 (Homo sapiens) (UniProt Q86V86). Conditions: at 0.1 µM.
For experiment [3] the target is unchanged. Conditions: at 1 µM.
Experiment [4] concerns the target T1, MAP kinase-activated protein kinase 5 (Homo sapiens) (UniProt Q8IW41).
T1 sequence (whole entry): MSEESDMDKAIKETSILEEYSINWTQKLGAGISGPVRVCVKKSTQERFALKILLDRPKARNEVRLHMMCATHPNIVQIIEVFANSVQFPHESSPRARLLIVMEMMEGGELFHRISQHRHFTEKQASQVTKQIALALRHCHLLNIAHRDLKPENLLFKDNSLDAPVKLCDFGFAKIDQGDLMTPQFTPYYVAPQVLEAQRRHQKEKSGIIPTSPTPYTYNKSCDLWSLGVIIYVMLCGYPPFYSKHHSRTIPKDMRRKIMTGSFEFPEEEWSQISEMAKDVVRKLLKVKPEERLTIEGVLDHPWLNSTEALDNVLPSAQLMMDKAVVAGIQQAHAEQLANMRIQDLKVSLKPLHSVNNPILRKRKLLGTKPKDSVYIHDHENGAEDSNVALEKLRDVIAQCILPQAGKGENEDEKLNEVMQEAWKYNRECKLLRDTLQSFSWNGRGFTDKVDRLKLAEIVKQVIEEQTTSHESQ
Conditions: at 0.1 µM.

For experiment [5], the target named is T1, MAP kinase-activated protein kinase 5 (Homo sapiens). Conditions: at 1 µM.
Experiment [6] deals with Serine/threonine-protein kinase SIK1 (Homo sapiens) (UniProt P57059). To be noted: at 0.1 µM.
Sequence of Serine/threonine-protein kinase SIK1 (Homo sapiens) (P57059 whole entry): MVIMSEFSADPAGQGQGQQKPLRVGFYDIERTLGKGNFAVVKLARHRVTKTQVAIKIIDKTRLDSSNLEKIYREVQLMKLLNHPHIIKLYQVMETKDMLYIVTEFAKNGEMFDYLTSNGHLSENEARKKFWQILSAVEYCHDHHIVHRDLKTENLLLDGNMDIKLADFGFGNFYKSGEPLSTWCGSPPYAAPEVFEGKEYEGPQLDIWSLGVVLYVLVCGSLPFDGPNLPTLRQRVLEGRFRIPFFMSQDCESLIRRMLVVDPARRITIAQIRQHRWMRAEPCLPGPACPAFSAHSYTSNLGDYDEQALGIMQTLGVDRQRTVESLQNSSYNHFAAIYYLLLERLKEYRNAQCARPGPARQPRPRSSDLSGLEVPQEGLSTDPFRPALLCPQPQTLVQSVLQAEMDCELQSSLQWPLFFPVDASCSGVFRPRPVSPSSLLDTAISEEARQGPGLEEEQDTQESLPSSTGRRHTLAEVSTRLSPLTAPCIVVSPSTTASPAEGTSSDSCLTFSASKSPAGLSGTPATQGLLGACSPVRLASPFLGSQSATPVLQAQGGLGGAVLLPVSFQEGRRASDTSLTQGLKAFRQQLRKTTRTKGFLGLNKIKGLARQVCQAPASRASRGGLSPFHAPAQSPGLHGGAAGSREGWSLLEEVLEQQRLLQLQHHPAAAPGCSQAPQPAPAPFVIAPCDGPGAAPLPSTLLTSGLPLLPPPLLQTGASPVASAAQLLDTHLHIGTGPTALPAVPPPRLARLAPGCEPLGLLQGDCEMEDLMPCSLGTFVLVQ
Experiment [7] has the same target. To be noted: at 1 µM.
In experiment [8] the target is Serine/threonine-protein kinase SIK2 (Homo sapiens) (UniProt Q9H0K1). Conditions: at 0.1 µM.
Sequence of Serine/threonine-protein kinase SIK2 (Homo sapiens) (Q9H0K1 whole entry, looked up): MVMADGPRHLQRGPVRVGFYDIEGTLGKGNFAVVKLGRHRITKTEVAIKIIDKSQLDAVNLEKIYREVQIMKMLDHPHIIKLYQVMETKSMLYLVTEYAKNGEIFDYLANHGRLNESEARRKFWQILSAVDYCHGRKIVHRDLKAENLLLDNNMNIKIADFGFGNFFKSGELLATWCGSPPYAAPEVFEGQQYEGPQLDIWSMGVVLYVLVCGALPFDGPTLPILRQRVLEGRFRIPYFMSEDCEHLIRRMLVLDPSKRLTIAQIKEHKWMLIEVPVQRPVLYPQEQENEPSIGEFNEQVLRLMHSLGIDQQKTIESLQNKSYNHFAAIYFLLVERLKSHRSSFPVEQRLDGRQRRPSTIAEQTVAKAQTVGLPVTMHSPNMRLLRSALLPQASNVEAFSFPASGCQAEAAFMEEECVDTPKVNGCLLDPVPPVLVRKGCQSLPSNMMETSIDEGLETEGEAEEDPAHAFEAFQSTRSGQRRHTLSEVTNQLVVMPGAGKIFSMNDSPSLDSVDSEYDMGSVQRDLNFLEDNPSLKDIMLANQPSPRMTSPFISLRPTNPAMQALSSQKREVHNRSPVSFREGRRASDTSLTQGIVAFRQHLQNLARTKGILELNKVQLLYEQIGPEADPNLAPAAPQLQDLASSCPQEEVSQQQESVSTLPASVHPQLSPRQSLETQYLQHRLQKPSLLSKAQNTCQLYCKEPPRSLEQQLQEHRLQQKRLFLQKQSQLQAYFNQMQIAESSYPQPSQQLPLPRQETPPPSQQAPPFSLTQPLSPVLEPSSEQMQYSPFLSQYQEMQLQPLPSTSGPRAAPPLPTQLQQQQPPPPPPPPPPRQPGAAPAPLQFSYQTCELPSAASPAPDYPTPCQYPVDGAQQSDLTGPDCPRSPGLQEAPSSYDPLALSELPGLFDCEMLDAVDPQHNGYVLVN
For experiment [9] the target is unchanged. Conditions: at 1 µM.
Experiment [10] has as its target T2, Serine/threonine-protein kinase TBK1 (Homo sapiens) (UniProt Q9UHD2).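 Note: values are the mean TBK1 inhibition, taken from the GSK PKIS screening data.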
T2 sequence (whole entry): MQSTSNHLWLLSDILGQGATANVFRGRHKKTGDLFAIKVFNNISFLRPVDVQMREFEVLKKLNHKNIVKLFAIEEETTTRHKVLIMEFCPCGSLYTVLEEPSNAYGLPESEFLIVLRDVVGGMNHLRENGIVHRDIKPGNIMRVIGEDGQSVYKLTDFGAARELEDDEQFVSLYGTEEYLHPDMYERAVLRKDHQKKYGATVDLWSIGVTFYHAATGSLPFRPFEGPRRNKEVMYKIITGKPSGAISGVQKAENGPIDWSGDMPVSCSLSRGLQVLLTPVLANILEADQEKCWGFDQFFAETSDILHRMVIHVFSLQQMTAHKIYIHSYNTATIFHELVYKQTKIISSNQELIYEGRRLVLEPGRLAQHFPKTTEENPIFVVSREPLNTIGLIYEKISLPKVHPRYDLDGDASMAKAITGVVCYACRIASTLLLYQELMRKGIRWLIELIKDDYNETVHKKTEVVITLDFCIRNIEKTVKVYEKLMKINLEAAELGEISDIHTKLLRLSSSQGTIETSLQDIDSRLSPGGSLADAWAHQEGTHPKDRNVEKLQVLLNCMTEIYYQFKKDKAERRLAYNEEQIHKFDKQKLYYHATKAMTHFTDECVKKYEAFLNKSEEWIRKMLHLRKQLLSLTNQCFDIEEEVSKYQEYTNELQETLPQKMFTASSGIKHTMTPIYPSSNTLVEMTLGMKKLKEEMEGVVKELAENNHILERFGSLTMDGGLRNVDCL
To be noted: at 0.1 µM.

Sequence of Serine/threonine-protein kinase pim-2 (Homo sapiens) (Q9P1W9 whole entry, looked up): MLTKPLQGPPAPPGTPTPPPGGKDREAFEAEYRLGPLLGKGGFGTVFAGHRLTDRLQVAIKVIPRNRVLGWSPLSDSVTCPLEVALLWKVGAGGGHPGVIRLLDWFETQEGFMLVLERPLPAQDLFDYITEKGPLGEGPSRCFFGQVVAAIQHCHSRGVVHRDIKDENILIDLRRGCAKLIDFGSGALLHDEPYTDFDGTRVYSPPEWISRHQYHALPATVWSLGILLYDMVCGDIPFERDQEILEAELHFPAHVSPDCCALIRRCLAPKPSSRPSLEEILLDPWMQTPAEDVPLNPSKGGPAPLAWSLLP

As to `CC(C)COC(=O)c1ccc2c(c1)/C(=C/Nc1ccc(S(N)(=O)=O)cc1)C(=O)N2`, the inhibition was 5.85% in experiment [1]; 8.76% in experiment [2]; 48.8% in experiment [3]; -0.6% in experiment [4]; 1.18% in experiment [5]; 2.01% in [6]. For the same molecule, the inhibition worked out at 72.2% in experiment [7], 4.76% in experiment [8], 39.7% in [9] and 38.1% in experiment [10].

For `CC(=O)Nc1cccc(C#Cc2cncnc2Nc2ccc(OCc3cccc(F)c3)c(Cl)c2)c1`, the inhibition in experiment [1] was 1.31%; in experiment [2], 2.57%; in [3] it was -1.69%; in [4], 0.16%; in experiment [5] it was -0.79%; in experiment [6], 4.24%. The inhibition in [7] amounted to 2.15%; in experiment [8], 1.42%; in experiment [9], 1.44%; in experiment [10] it was 1.95%.

As to `[O-][S+]1CCN(Cc2ccc(-c3ccc4ncnc(Nc5ccc(OCc6cccc(F)c6)c(Cl)c5)c4c3)o2)CC1`, the inhibition in [1] is 0.11%; in experiment [2], 0.21%; in [3] it was 1.34%; in experiment [4], 2%; in [5], 2.05%; in experiment [6], 5.68%. Moreover, the inhibition in [7] stood at 12.1%; in experiment [8], 8.92%; in experiment [9], 10.4%; in [10] it was 5.39%.

As to `CC(C)(CO)CNC(=O)c1ccc2c(c1)/C(=N/Nc1ccc(S(N)(=O)=O)cc1)C(=O)N2`, the inhibition in experiment [1] is 4.28%; in experiment [2] it was 1.57%; in experiment [3], 14.2%; in experiment [4], -0.02%; in [5], -0.16%; in experiment [6], 3.06%. The inhibition was 27.7% in experiment [7], -1.9% in [8], 36% in [9] and 21.7% in [10].

With `CCn1c(-c2nonc2N)nc2ccccc21`, the inhibition in experiment [1] was 1.82%; in experiment [2], -0.8%; in experiment [3], 10.7%; in [4], 0.58%; in experiment [5] it was -0.74%; in experiment [6], 7.25%. The inhibition turned out to be 7.65% in experiment [7], 9.3% in [8], 1.28% in [9] and 3.25% in [10].

Take `O=S(=O)(CCNCc1ccc(-c2ccc3ncnc(Nc4ccc(OCc5cccc(F)c5)c(Cl)c4)c3c2)o1)c1ccccc1`: the inhibition in experiment [1] is 0.58%; in experiment [2], -0.16%; in experiment [3], 1.33%; in experiment [4] it was 2.07%; in experiment [5], 2.09%; in experiment [6], 3.17%. For the same molecule, the inhibition in [7] is 9.64%; in [8], 2.1%; in experiment [9] it was 6.58%; in [10], 4.82%.

With `COc1ccc2c(-c3ccnc(Nc4cccc(OC(F)(F)F)c4)n3)cnn2n1`, the inhibition was 0.02% in [1]; 0.74% in [2]; 1.07% in experiment [3]; 1.98% in [4]; 3.27% in experiment [5]; 7.04% in [6]. For the same molecule, the inhibition in experiment [7] is 12.8%; in experiment [8] it was 9.16%; in experiment [9], 12.1%; in experiment [10], 7.22%.

For the molecule `Clc1ccc(-c2nn3ncccc3c2-c2ccnc(Nc3ccccc3)n2)cc1`, the inhibition in experiment [1] is 0.51%; in experiment [2] it was 3.12%; in experiment [3], 0.33%; in experiment [4] it was 0.57%; in [5], -0.73%; in experiment [6], 3.67%. Moreover, the inhibition in [7] is 13.6%; in experiment [8] it was -1.6%; in experiment [9], 13.9%; in [10], 1.29%.

Regarding `CCN1CCC(CC(=O)Nc2n[nH]c3nnc(-c4cccc(F)c4F)cc23)CC1`, the inhibition in experiment [1] was 1.56%; in experiment [2], 1.76%; in experiment [3], 2.5%; in experiment [4], 1.08%; in experiment [5] it was 1.15%; in experiment [6] it was 4.85%. The inhibition in [7] was 5.87%; in experiment [8], -1.82%; in experiment [9] it was 1.81%; in experiment [10], 1.12%.

Consider `CCN(CC)S(=O)(=O)c1ccc(OC)c(Nc2ncc(-c3ccccc3)o2)c1`, for which the inhibition in experiment [1] was found to be 0.18%; in [2], 2.06%; in [3] it was 3.12%; in experiment [4] it was 0.51%; in experiment [5], 0.24%; in [6], 1.24%. For the same molecule, the inhibition in experiment [7] was determined as 6.72%; in [8], 3.3%; in experiment [9], 2.83%; in experiment [10] it was 1.32%.

In the case of `NS(=O)(=O)c1ccc(Nc2ncc(-c3ccccc3)o2)cc1`, the inhibition is 0.32% in experiment [1]; -0.13% in [2]; 0.88% in experiment [3]; 1.46% in experiment [4]; 1.61% in experiment [5]; 6.09% in [6]. The inhibition in experiment [7] was 9.25%; in experiment [8], 6.43%; in experiment [9] it was 18.9%; in experiment [10], 3.13%.

Consider `Cc1cccc2c1NC(=O)/C2=N\Nc1ccc(S(N)(=O)=O)cc1`, for which the inhibition in experiment [1] was 0.28%; in experiment [2], -0.05%; in [3], -2.33%; in [4] it was 0.84%; in [5], -0.06%; in experiment [6] it was 6.76%. In addition, the inhibition in experiment [7] is 2.58%; in experiment [8], 7.86%; in experiment [9], 2.38%; in experiment [10] it was 2.84%.

For the molecule `CN1CCC(n2cnc(-c3ccc(F)cc3)c2-c2ccnc(N)n2)CC1`, the inhibition in [1] was determined as 6.09%; in [2] it was 2.48%; in experiment [3] it was 21.3%; in experiment [4] it was 1%; in experiment [5], 1.6%; in experiment [6], 2.58%. For the same molecule, the inhibition in experiment [7] is 7.47%; in [8] it was 7.38%; in [9], 21.9%; in [10] it was -1.27%.

As for `CCn1c(-c2nonc2N)nc2c(C#CC(C)(C)O)ncc(OC3CCNCC3)c21`, the inhibition in [1] stood at 11.7%; in [2] it was 2.64%; in experiment [3] it was 23.8%; in experiment [4], 0.79%; in [5], 1.22%; in experiment [6], 3.53%. The inhibition in experiment [7] worked out at 10.6%; in experiment [8], 3.69%; in experiment [9] it was 14.8%; in [10] it was 12.2%.

Turning to `CS(=O)(=O)CCNCc1ccc(-c2ccc3ncnc(Nc4ccc(OCc5ccccc5)c(C(F)(F)F)c4)c3c2)o1`, the inhibition in experiment [1] is 1.13%; in [2] it was -1.28%; in [3] it was -0.2%; in experiment [4], 1.1%; in [5], 1.66%; in experiment [6], 4.5%. The inhibition in [7] was found to be 6.16%; in experiment [8], 4.8%; in [9], 2.29%; in [10] it was 0.23%.

On to `CS(=O)(=O)CCNCc1coc(-c2ccc3ncnc(Nc4ccc(OCc5ccccc5)cc4)c3c2)c1`, for which the inhibition in [1] turned out to be 0.48%; in experiment [2], 1.2%; in experiment [3] it was 3.43%; in experiment [4], 1.41%; in experiment [5], 1.21%; in experiment [6] it was 1.7%. The inhibition in [7] is 8.27%; in experiment [8] it was -0.18%; in experiment [9] it was 5.7%; in experiment [10], 2.64%.

As for `COc1ccc(-c2oc3ncnc(N)c3c2-c2ccc(NC(=O)Nc3cc(C(F)(F)F)ccc3F)cc2)cc1`, the inhibition was found to be 1.06% in experiment [1]; 0.37% in experiment [2]; 5% in experiment [3]; 2.58% in experiment [4]; 4.28% in experiment [5]; 6.56% in [6]. Also, the inhibition was 14.4% in experiment [7], 11.9% in experiment [8], 10.7% in experiment [9] and 1.47% in experiment [10].
